Assay [1] is described as follows: qHTS of pediatric cancer cell lines to identify multiple opportunities for drug repurposing: Primary screen for OHS-50 cells (AID 1347103). Further: nearly all actives have a fitted effect of over 40% in size. Further: potency means the concentration at half of the fitted maximal effect. Particulars: OHS-50 osteosarcoma viability, CellTiter-Glo luminescence, 48 h; series mostly up to 57.3 µM. In a few lines:
(§1)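 Cells (500-1,000/well) rested 5 h, then received compounds for 48 h; metabolically active cells were measured by CellTiter-Glo luminescence. Final concentrations spanned up to 46 µM (MIPE, 11-point) or 0.59 nM-46 µM (NPC, 8-point) in primary screens, 11-point in follow-ups.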
(Quantitative high-throughput screening tests each substance at several concentrations.)

Assay [2] can be described thus: qHTS of pediatric cancer cell lines to identify multiple opportunities for drug repurposing: Primary screen for control Hh wild type fibroblast cells (AID 1347106).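 Further: a drop in luminescence marks cytotoxicity and a rise apparent proliferation; nearly all actives have a fitted effect of over 55% in size.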 The note with it: Hh wild-type fibroblast viability, CellTiter-Glo luminescence, 48 h; series mostly up to 46 µM. The gist of the method:
(§2)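 Cells (500-1,000/well) in growth media were settled 5 h at 37 degrees C, then given compounds for 48 h. Viability was read as CellTiter-Glo luminescence. Primary runs used MIPE at 11 points (0.78 nM-46 µM) and NPC at 8 points (0.59 nM-46 µM); follow-ups used 11 points.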

Assay [3] is described as follows: qHTS of pediatric cancer cell lines to identify multiple opportunities for drug repurposing: Primary screen for Rh30 cells (AID 1347107). Further: nearly all actives have a fitted effect of over 75% in size. Particulars: Rh30 rhabdomyosarcoma viability, CellTiter-Glo luminescence, 48 h; series mostly up to 46 µM. The gist of the method: as §2
Assay [4] can be described thus: qHTS of pediatric cancer cell lines to identify multiple opportunities for drug repurposing: Primary screen for Rh41 cells (AID 1347108). Further: nearly all actives have a fitted effect of over 70% in size. Further: potency means the concentration at half of the fitted maximal effect. The note with it: Rh41 rhabdomyosarcoma viability, CellTiter-Glo luminescence, 48 h; series mostly up to 46 µM. The gist of the method: (§3)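 Viability was measured as metabolically active cells after 48 hours of treatment, read by CellTiter-Glo luminescence. Compounds were tested at multiple final concentrations, giving concentration-response curves.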

A short description of assay [5]: qHTS of pediatric cancer cell lines to identify multiple opportunities for drug repurposing: Primary screen for RD cells (AID 1347104). Further: nearly all actives have a fitted effect of over 55% in size. Further: potency means the concentration at half of the fitted maximal effect. The note with it: RD rhabdomyosarcoma viability, CellTiter-Glo luminescence, 48 h; series mostly up to 46 µM. In a few lines:
as §3

Assay [6] in a line: qHTS of pediatric cancer cell lines to identify multiple opportunities for drug repurposing: Primary screen for Rh18 cells (AID 1347102). Further: nearly all actives have a fitted effect of over 65% in size. Particulars: Rh18 rhabdomyosarcoma viability, CellTiter-Glo luminescence, 48 h; series mostly up to 46 µM. In a few lines: as §2
The nature of assay [7]: qHTS of pediatric cancer cell lines to identify multiple opportunities for drug repurposing: Primary screen for MG 63 (6-TG R) cells (AID 1347105). Further: nearly all actives have a fitted effect of over 50% in size. Further: potency means the concentration at half of the fitted maximal effect. Particulars: MG 63 (6-TG R) viability, CellTiter-Glo, 48 h; series mostly up to 46 µM. In a few lines:
as §3

Assay [8] in a line: qHTS of pediatric cancer cell lines to identify multiple opportunities for drug repurposing: Primary screen for BT-12 cells (AID 1347101). Further: nearly all actives have a fitted effect of over 25% in size. Further: potency means the concentration at half of the fitted maximal effect. Particulars: BT-12 viability, CellTiter-Glo luminescence, 48 h; series mostly up to 57.3 µM. The gist of the method:
as §1

Assay [9] is described as follows: qHTS of pediatric cancer cell lines to identify multiple opportunities for drug repurposing: Confirmatory screen for A673 cells (AID 1347110).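 Further: potency means the concentration at half of the fitted maximal effect; cells exposed to compound for 48 h before the viability read; nearly all actives have a fitted effect of over 65% in size.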 Particulars: A673 Ewing sarcoma cell viability; series mostly up to 45.9 µM. The gist of the method: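 Viability was read as ATP luminescence (CellTiter-Glo) after 48 h of compound exposure at 37 C in A673 cells seeded at 500-1,000/well. Titrations reached 46 uM final, with 11 points in the confirmatory screen. Concentration-response curves were fitted directly.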

Assay [10] in a line: qHTS of pediatric cancer cell lines to identify multiple opportunities for drug repurposing: Confirmatory screen for Rh41 cells (AID 1347123). Further: potency means the concentration at half of the fitted maximal effect; nearly all actives have a fitted effect of over 60% in size. Particulars: Rh41 rhabdomyosarcoma cells, viability/cytotoxicity qHTS; series mostly up to 45.9 µM. The gist of the method: as §2
Assay [11] is described as follows: qHTS of pediatric cancer cell lines to identify multiple opportunities for drug repurposing: Confirmatory screen for TC32 cells (AID 1347118).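 Further: potency means the concentration at half of the fitted maximal effect; cells exposed to compound for 48 h before the read; nearly all actives have a fitted effect of over 65% in size.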 The note with it: TC32 Ewing sarcoma cells viability qHTS; series mostly up to 45.9 µM. The gist of the method:
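Luminescent CellTiter-Glo read-out of metabolically active TC32 cells after 48 h compound exposure. Primary: MIPE 11-point, 0.78 nM–46 µM; NPC 8-point, 0.59 nM–46 µM. Confirmatory: 11-point dilutions.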

The nature of assay [12]: qHTS of pediatric cancer cell lines to identify multiple opportunities for drug repurposing: Confirmatory screen for MG 63 (6-TG R) cells (AID 1347119). Further: nearly all actives have a fitted effect of over 55% in size. Particulars: MG-63 (6-TG resistant) osteosarcoma viability; series mostly up to 45.9 µM. The gist of the method:
as §2

The nature of assay [13]: qHTS of pediatric cancer cell lines to identify multiple opportunities for drug repurposing: Confirmatory screen for NB1643 cells (AID 1347109). Further: nearly all actives have a fitted effect of over 45% in size. The note with it: NB1643 neuroblastoma cell viability; series mostly up to 45.9 µM. In a few lines: as §2
Assay [14] is described as follows: qHTS of pediatric cancer cell lines to identify multiple opportunities for drug repurposing: Confirmatory screen for LAN-5 cells (AID 1347113). Further: nearly all actives have a fitted effect of over 65% in size. Particulars: LAN-5 neuroblastoma cell viability; series mostly up to 45.9 µM. The gist of the method:
as §2

Assay [15] in a line: qHTS of pediatric cancer cell lines to identify multiple opportunities for drug repurposing: Confirmatory screen for NB-EBc1 cells (AID 1347115).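 Further: cells exposed to compound for 48 h before the viability read; nearly all actives have a fitted effect of over 45% in size.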 Particulars: NB-EBc1 neuroblastoma cells, viability (cytotoxicity); series mostly up to 45.9 µM. In a few lines:
as §2

Assay [16] in a line: qHTS of pediatric cancer cell lines to identify multiple opportunities for drug repurposing: Confirmatory screen for SJ-GBM2 cells (AID 1347116). Further: nearly all actives have a fitted effect of over 60% in size. Particulars: SJ-GBM2 glioblastoma cells, viability; series mostly up to 45.9 µM. The gist of the method:
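Viability measured as metabolically active cells via CellTiter-Glo luminescence following 48 hours of compound exposure, 11-point dilutions in confirmatory testing. 500-1,000 cells/well plated 5 hours before dosing; controls were DMSO and 2.3 µM bortezomib.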

Assay [17] is described as follows: qHTS of pediatric cancer cell lines to identify multiple opportunities for drug repurposing: Confirmatory screen for BT-37 cells (AID 1347117). Further: nearly all actives have a fitted effect of over 55% in size. The note with it: BT-37 pediatric cancer cells, viability; series mostly up to 45.9 µM. In a few lines: as §2
A short description of assay [18]: qHTS of pediatric cancer cell lines to identify multiple opportunities for drug repurposing: Confirmatory screen for control Hh wild type fibroblast cells (AID 1347121). Further: nearly all actives have a fitted effect of over 70% in size. The note with it: viability qHTS; series mostly up to 45.9 µM. The gist of the method:
as §2

SMILES strings stand for the structures. Records with an inconclusive call do not appear. Calls of active or inactive are those of the source. The call rests on the fitted dose curve; in most records, active means well fitted curve in the direction sought with a large enough effect; inconclusive means small, poorly fitted or top-dose-only effect, or another doubt; inactive means no such curve, though single readings can be large; an effect the other way counts as inactive or inconclusive.

Consider `CC/C(=C(/CC)c1ccc(O)cc1)c1ccc(O)cc1`, for which, in assay [1], the Potency is 15.5 µM (active). Besides, the Potency entry in [2], in [3] and in assay [4] was “inactive” each time.
In the case of `CCCCCCCCCCOCC(O)CN` (stereo not drawn), in assay [1], the Potency was 30.9 µM (active).
`COC1=CC(=O)C[C@@H](C)[C@]12Oc1c(Cl)c(OC)cc(OC)c1C2=O`: the Potency entry in [5], in assay [2] and in assay [3] was “inactive” in each case.
With `CN(C)CCCOc1nn(Cc2ccccc2)c2ccccc12`, the Potency result in assay [6], in [7], in [2], in assay [3] and in assay [4] was “inactive” in each case.
For `COc1c(C)c2c(c(O)c1C/C=C(\C)CCC(=O)O)C(=O)OC2`, the Potency is 0.692 µM (active) in assay [8], 2.61 µM (active) in assay [9] and 1.17 µM (active) in assay [10]. Moreover, the Potency entry in assay [2] was “inactive”.
`CCOc1ccc2nc3cc(N)ccc3c(N)c2c1`: the Potency in [8] is 11 µM (active); in assay [5], 23.7 µM (active); in [9], 18.5 µM (active); in assay [11] it was 2.61 µM (active); in assay [10], 14.7 µM (active). The Potency result in assay [1], in assay [7], in assay [2], in [3] and in [12] was “inactive” in each case.
For the compound `COC(=O)C1=C(C)NC(C)=C(C(=O)O[C@@H]2CCCN(Cc3ccccc3)C2)[C@@H]1c1cccc([N+](=O)[O-])c1`, the Potency in assay [1] was 19.5 µM (active). In addition, the Potency result in [5], in [2] and in [3] was “inactive” throughout.
On to `C=C1C[C@H]2[C@@H]3C=C(C)C4=CC(=O)CC[C@]4(C)[C@H]3CC[C@]2(C)[C@@]1(OC(C)=O)C(C)=O`, for which the Potency in assay [1] was 30.9 µM (active); in assay [11], 6.57 µM (active). In addition, the Potency result in assay [5], in [7], in assay [2], in [3], in assay [4] and in assay [13] was “inactive” in each case. Further, the Potency result in assay [14], in assay [15], in [16], in assay [17], in assay [12] and in assay [18] was “inactive” each time.
Take `CCCSS/C(CCO)=C(\C)N(C=O)Cc1cnc(C)nc1N`: the Potency entry in assay [8], in assay [2] and in assay [3] was “inactive” each time. Further, the Potency in assay [1] is 21.9 µM (active).
On to `O=C(OCCOCCO)c1ccccc1Nc1cccc(C(F)(F)F)c1`, for which the Potency result in assay [6], in [5], in assay [7], in [2], in assay [3] and in assay [4] was “inactive” throughout. Also, the Potency in assay [1] is 24.6 µM (active).
On to `CCCCOc1ccc(C(=O)CCN2CCCCC2)cc1`, for which the Potency result in assay [2] and in [3] was “inactive” each time.
For `C=C(CC)C(=O)c1ccc(OCC(=O)O)c(Cl)c1Cl`, the Potency entry in [6], in [1], in assay [2] and in assay [3] was “inactive” in each case. In [7], the Potency was 21.1 µM (active).
With `c1ccc(OCc2ccc(CCCN3CCOCC3)cc2)cc1`, the Potency entry in [6], in assay [5], in assay [7], in [2] and in [3] was “inactive” throughout.
With `O=C(CCN1CCC(c2ccccc2)C1)c1ccc2c(c1)OCCO2` (stereo not drawn), the Potency entry in [2] is “inactive”.
`CCCCOc1ccc(OCCCN2CCOCC2)cc1`: the Potency entry in assay [5], in assay [7], in assay [2], in assay [3] and in assay [4] was “inactive” in each case.
In the case of `Cc1ccc(O)c2ncccc12`, the Potency was 11 µM (active) in [8], 8.41 µM (active) in assay [5], 10.6 µM (active) in assay [7] and 4.73 µM (active) in assay [4].
Take `CC1=C(C(=O)OC(C)C)C(c2cccc([N+](=O)[O-])c2)C(C(=O)OC2CN(C(c3ccccc3)c3ccccc3)C2)=C(N)N1` (stereo not drawn): the Potency in assay [5] was 23.7 µM (active). Further, the Potency entry in assay [2] was “inactive”.
Consider `Oc1c(I)cc(Cl)c2cccnc12`, for which the Potency in assay [1] is 21.9 µM (active); in assay [7], 21.1 µM (active). Moreover, the Potency entry in assay [2] and in [3] was “inactive” each time.
As to `Clc1ccc2c(c1)CCc1cccnc1C2=C1CCNCC1`, the Potency in [1] is 15.5 µM (active). Moreover, the Potency entry in assay [7], in [2] and in assay [4] was “inactive” in each case.
